PubChem BioAssay AID1240 (Sanford-Burnham Center for Chemical Genomics, 2008)
Hit rate of the full screen: of about 50,000 compounds, about 800 (1.6%) showed an effect of 50% or more. For the sample, strong results were picked, then their nearest neighbours and some compounds at random.

The molecules below were run against Bcl-2-like protein 10 (Homo sapiens) (UniProt Q9HD36) (assay: TR3 peptide-Bcl-B binding displacers, biochemical primary FP assay, phenotype converters (AID 1240;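 also: 0% = Bcl-B with tracer peptide and DMSO and 100% = tracer peptide lacking Bcl-B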)). Details: GST-Bcl-B / FITC-TR3 peptide fluorescence polarization; stronger effect = higher value; compound at 3.75 mg/L.
Sequence of Bcl-2-like protein 10 (Homo sapiens) (Q9HD36 whole entry, looked up): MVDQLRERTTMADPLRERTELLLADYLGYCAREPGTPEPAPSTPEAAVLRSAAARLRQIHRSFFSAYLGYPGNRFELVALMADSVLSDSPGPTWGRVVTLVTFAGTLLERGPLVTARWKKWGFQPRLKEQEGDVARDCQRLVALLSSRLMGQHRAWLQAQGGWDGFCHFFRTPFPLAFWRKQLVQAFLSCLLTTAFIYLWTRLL

Structure (SMILES) | displacement
Cc1cc([N+](=O)[O-])ccc1NCc1cccc(C(F)(F)F)c1 | 2.6%
COc1ccc(N2C(=O)/C(=C/c3ccc(-c4ccccc4[N+](=O)[O-])o3)C(=O)NC2=S)cc1 | 15.9%
COc1ccc(Cl)cc1/C=C(/C#N)C(=O)Nc1cccc(Br)c1 | 14.8%
O=c1[nH]c(=O)n(-c2cccc(C(F)(F)F)c2)c(O)c1C=C1C=CC=N1 | 6.3%
CC(Oc1ccccc1)C(=O)N1CCC(Cc2ccccc2)CC1 (stereo not given) | 3.1%
O=S(=O)(NC(=S)c1ccccc1)c1ccc(I)cc1 | 11.9%
COc1ccc(/C=N\N2CCN(c3ccccc3)CC2)cc1 | -0.3%
O=c1cc(C(F)(F)C(F)(F)F)c2cc3c4c(c2o1)CCCN4CCC3 | 66.7%
O=C(Cn1c(-c2ccccc2)c[n+]2ccsc12)c1ccc([N+](=O)[O-])cc1 | 13.8%
CC1=C(C(=O)Nc2cc(Cl)ccc2C)C(c2ccccc2Br)NC(=S)N1 (stereo not given) | -8.3%
CN(C)c1ccc(NC(=O)c2ccc(Br)cc2)cc1 | 48.8%
CC(C)(C)CC(C)(C)NC(=O)c1ccc2nccnc2c1 | 14.3%
CCOc1cccc(-c2cc(C(=O)N3CCCCCC3)c3ccccc3n2)c1 | -10.2%
O=C(Cc1ccc(Cl)cc1)Nc1ccc(Cl)cn1 | 8.8%
COc1cc(/C=C2/SC(=S)N(CC(=O)O)C2=O)ccc1OCc1ccccc1 | 1.7%
CCOc1ccc(/C=C2\SC(=S)N(CCC(=O)N3CCN(C)CC3)C2=O)cc1 | 1.2%
CCOC(=O)c1cccc(NC(=O)COc2ccc([N+](=O)[O-])cc2)c1 | 8.1%
O=[N+]([O-])c1c(NC2CC2)ncnc1NC1CC1 | 10.9%
COC(C(=O)N1CCCCCC1)(c1ccccc1)c1ccccc1 | 16.8%
CCOc1ccc(C(=O)NCc2cccs2)cc1OCC | -0.9%
NC(CC(=O)OC1CCCCC1)C(=O)OC1CCCCC1 (stereo not given) | 74.3%
COc1ccc(N2C(=O)NC(=O)/C(=C/c3ccc(OCc4ccccc4F)cc3)C2=O)cc1 | 63.1%

Structure (SMILES) | displacement
O=C1NC(=O)N(c2ccc(Cl)cc2)C(=O)/C1=C/c1ccc(-c2ccc(Cl)cc2[N+](=O)[O-])o1 | 10.6%
O=C1c2cccc3c(N4CCCCC4)ccc(c23)C(=O)N1c1ccc(Cl)cc1 | 5.7%
COc1cc2c(C)nc3c(c(C)nn3C)c2cc1OC | -1.5%
CNC(=O)c1cc2cc(OC)ccc2n1CCN(C)C | -11.4%
O=C(/C=C/c1ccccc1OC(=O)c1cccnc1)c1ccccc1 | -10.4%
O=C(/C=C/c1ccc(-c2ccccc2[N+](=O)[O-])o1)Nc1ccc(NC(=O)c2ccco2)cc1 | -0.2%
Cc1ccc(/C=C2\N=C(c3ccc(Cl)cc3)OC2=O)cc1 | 0%
COc1cc(OC)cc(-c2nc3ccc(C)cc3c(=O)o2)c1 | -17.8%
COc1ccc(NC(=O)c2c(NC(=O)c3ccccc3)sc3c2CCCC3)cc1 | 5.7%
Cc1cccnc1NC(=O)Nc1ccc(F)cc1 | 0.2%
Cc1ccc(C(=O)Nc2ccc(NC(=O)c3ccco3)c(Cl)c2)cc1C | -8.9%
O=C(/C=C/c1cccc(C(F)(F)F)c1)Nc1cccc([N+](=O)[O-])c1 | 20.4%
CCOc1ccc(-c2csc(/C(C#N)=C/c3ccco3)n2)cc1 | -6%
CCCOc1cccc(C(=O)Nc2ccc3c4c(cccc24)CC3)c1 | 88.7%
COCCOC(=O)c1c(C)oc2c1cc(NS(=O)(=O)c1ccc(F)cc1)c1ccccc12 | 18%
Cc1cc(OCC(=O)Nc2ccc(Nc3ccccc3)cc2)ccc1Br | 1.1%
C[N+]1=C(CC(=O)Nc2ccccc2Cl)c2ccccc2CC1(C)C | 1.4%
O=C1C2ON(c3ccc(Cl)cc3)C(c3cccs3)C2C(=O)N1c1cccc(C(F)(F)F)c1 (stereo not given) | -18.1%
O=C(O)C1C2CCC(O2)C1C(=O)N1CCN(c2ccc(F)cc2)CC1 (stereo not given) | -9.7%
COc1cc(/C=C2\SC(N)=NC2=O)cc(Br)c1OC | -25.9%
O=C(Nc1ccc(S(=O)(=O)N2CCc3ccccc32)cc1)c1ccc(Cl)cc1 | 0.8%
O=C1C2=C(Nc3ccccc3SC2c2ccc3c(c2)OCO3)c2ccccc21 (stereo not given) | -16.3%

Structure (SMILES) | displacement
CCCC(C)NS(=O)(=O)c1ccccc1[N+](=O)[O-] (stereo not given) | 3%
Cc1ccc([N+](=O)[O-])cc1NC(=O)CCCOc1ccccc1 | 8.1%
COC(=O)CN1C(=O)/C(=C/c2ccc(OCc3ccc(Cl)cc3)c(OC)c2)SC1=S | 87.2%
O=C(CN1C(=O)/C(=C/c2ccccc2)SC1=S)Nc1cccc(Br)c1 | 11.9%
COc1ccc(NC(=O)Nc2ccccc2C(F)(F)F)cc1 | 8.4%
Cc1ccc(N2NC(=O)/C(=C/c3ccc(-c4ccc(S(N)(=O)=O)cc4)o3)C2=O)cc1 | 5.6%
COc1cccc2cc(-c3nc(-c4ccc(C)c(C)c4)cs3)c(=O)oc12 | 80.5%
COc1ccc(-c2cc(C(=O)Nc3ccccc3F)c3ccccc3n2)c(OC)c1 | 82.3%
Cc1ccccc1OCCOc1ccc(/C=C2/SC(=S)N(C)C2=O)cc1 | 0.3%
O=C(C1CCCCC1)N1CCN=C1c1ccccc1 | -1%
COc1cc2c(C)nc3c(cnn3-c3ccccc3)c2cc1OC | -5.8%
CCOc1cc(C2CC(=O)NC(C)=C2C(=O)OC)cc(Br)c1OC (stereo not given) | 10.6%
Cn1c(-c2cc3ccc(O)c(CN4CCOCC4)c3oc2=O)nc2ccccc21 | 19.1%
CC(=O)N/C(=C\c1ccc(F)cc1)C(=O)NC(C(=O)O)C(C)C (stereo not given) | 81.8%
COC(=O)c1ccc(NC(=O)CC(c2ccccc2)c2ccccc2)cc1 | -0.2%
COc1cc(OC)c(C(=O)N2CC(=O)Nc3ccccc32)c(OC)c1 | 4.9%
COC(=O)c1ccccc1NC(=O)c1cc(-c2ccc(OC)cc2OC)nc2ccccc12 | -3%
COc1ccc(N2C(=O)NC(=O)/C(=C\c3cc(C)n(-c4ccc(N5CCOCC5)cc4)c3C)C2=O)cc1 | 15.9%
COc1cc(OC)c([N+](=O)[O-])cc1/C=C1\C=C(c2ccc(Br)cc2)OC1=O | 49.1%
Brc1ccc2c(c1)Nc1nc3nonc3nc1N2 | 3.9%
C=C(C)C1CC=C(C)/C(=N/NC(=O)c2cccc(C)c2)C1 (stereo not given) | 14.9%
COc1ccc(C2CC(=O)C3=C(C2)Nc2ccccc2NC3c2cccs2)cc1OC (stereo not given) | -4.5%

Structure (SMILES) | displacement
O=C(Oc1ccc(Br)cc1C(=S)N1CCOCC1)c1ccc([N+](=O)[O-])cc1 | 7.3%
Cc1ccc(-c2[nH]n3c(=O)c4c(nc3c2C)CCC4)cc1 | 60.8%
CC(=O)Nc1ccc(S(=O)(=O)Nc2ccc(C(=O)Nc3nccs3)cc2)cc1 | 7.5%
CC(=O)NC1=NC(=O)/C(=C\c2ccc(Cl)cc2)S1 | 133%
O=C1/C(=C\c2ccc3c(c2)OCO3)N=C(c2ccccc2)N1c1ccc(F)cc1 | 179%
CCOC(=O)C1=C(C)N=c2s/c(=C\c3ccc(C)o3)c(=O)n2C1c1ccc(SC)cc1 (stereo not given) | 65.3%
Cc1n[nH]c(C)c1Sc1ccccc1N=Cc1cc(Cl)cc([N+](=O)[O-])c1O | 117%
Cc1ccc(-c2nc(-c3cccnc3)no2)cc1[N+](=O)[O-] | 21.4%
COc1ccc(OC)c(/C=C2N=C(/C=C/c3ccccc3)OC/2=O)c1 | 9.6%
O=C1N=C(N2CCOCC2)S/C1=C/c1ccc(Cl)cc1 | -0.1%
O=C(Oc1ccccc1C(=S)N1CCOCC1)c1cccc([N+](=O)[O-])c1 | 10.7%
CCc1ccccc1OCCCNC(C)(C)C | 1.5%
CCOc1cc(/C=N/NC(=O)c2ccncc2)ccc1OC(=O)c1ccc([N+](=O)[O-])cc1 | 6.9%
CCOC(=O)C1=C(C)N=c2s/c(=C\c3ccc(OC)c(O)c3)c(=O)n2C1c1ccc(Cl)cc1 (stereo not given) | -5.3%
O=[N+]([O-])c1ccccc1-c1ccc(/C=C/c2ccc3ccccc3n2)o1 | 97.9%
Cc1ccccc1N1C(=O)NC(=O)/C(=C/c2cn(CC(=O)Nc3ccccc3)c3ccccc23)C1=O | 53.6%
CCOc1cc(/C=C2\C(=O)NC(=O)N(c3ccc(Cl)cc3)C2=O)cc(Cl)c1OCC(=O)O | -2.8%
COc1ccc(/C=C2\C=C(c3ccc(C)cc3)OC2=O)cc1[N+](=O)[O-] | 6.6%
COCCOC(=O)c1c(C)oc2ccc(OCc3c(F)c(F)c(F)c(F)c3F)cc12 | 10.8%
CCOc1ccc(NC(=O)/C=C/c2ccc(Cl)cc2)cc1 | 10.1%
Cc1cc2nc(-c3cc(NC(=O)COc4ccc([N+](=O)[O-])cc4)ccc3O)oc2cc1C | 0.2%
O=C(/C=C/c1ccc(-c2cccc(C(F)(F)F)c2)o1)c1ccc(F)cc1 | -28.8%

Structure (SMILES) | displacement
CCOc1ccc(N(CC(=O)N2CCOCC2)S(=O)(=O)c2ccc(SC)cc2)cc1 | -1.3%
CCOC(=O)c1c(NC(=O)c2ccccc2)sc2c1CCC/C2=N/O | -0.2%
CCOc1cccc(-c2cc(C(=O)Nc3cc(C)ccn3)c3ccccc3n2)c1 | 2%
COc1cc2c(C)nc3c(c(C)nn3-c3ccccc3)c2cc1OC | 59.5%
O=C(CCCN1C(=O)/C(=C\c2cccs2)SC1=S)Nc1ccccn1 | 13.2%
Cc1cc(OCC(=O)Nc2cccc(F)c2)cc(C)c1Cl | 4.1%
COC(=O)c1ccc(/C=c2\sc3nc(-c4ccc(C)cc4)nn3c2=O)cc1 | 10.7%
COC(=O)C1=C(C)NC2=C(C(=O)c3ccccc32)C1c1ccc(-c2ccc([N+](=O)[O-])cc2Br)o1 (stereo not given) | 46.9%
Clc1ccc(Nc2nc(-c3ccncc3)nc3ccccc23)cc1 | 109%
N#C/C(=C\c1ccccc1Cl)c1nc(-c2cccs2)cs1 | -9.2%
O=C1NC(=O)N(c2ccc(Cl)cc2)C(=O)/C1=C/c1ccsc1 | -24.1%
COc1ccc(N2Cc3ccc(C(=O)NN)cc3C2)cc1 | -29.2%
O=C(Nc1cccc(-c2nc3cc(Cl)ccc3o2)c1)c1ccc2c(c1)OCCO2 | 105%
COc1ccc(-c2ccc(/C=C/C(=O)c3cc4ccccc4o3)o2)cc1 | -52.6%
O=C1c2cccc3cccc(c23)C(=O)N1Nc1ccc([N+](=O)[O-])cc1 | 3.8%
COc1ccc(Cl)cc1C(=O)Nc1ccc(C)cc1C | 10.1%
CC(Cc1ccccc1)NC(=O)CC(c1ccccc1)c1ccc(O)c(Cl)c1Cl (stereo not given) | 2.6%
COc1ccc(C2CC(c3ccc(F)cc3)=NN2c2ccccc2)cc1OC (stereo not given) | 64.4%
COc1ccc(NC(=O)c2cnccn2)cc1 | 105%
Cc1ccc(OCC(=O)N/N=C\c2ccc(-c3ccc([N+](=O)[O-])cc3)o2)cc1 | 116%
CCOC(=O)C1=C(O)/C(=C/c2ccc(Cl)cc2)SC1=Nc1cccc2ccccc12 | -11.7%
O=C(/C=C/c1ccc(F)cc1)NC(=S)NCc1ccco1 | 18.2%
